This is an account of results in the supplement of paper PMC6607015.

Counter-ions that a name gives are not always drawn.

What all share (conditions): compound concentration in added solution (µM; 5 µl added to 20 µl cells): 10; 18 h
The test system of test [1] is A431. Briefly: LBPA endosome anti-LBPA integrated intensity (sum per cell), Z-score; higher = more LBPA staining. In outline:
(§1)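 Each value is a Z-score normalised in AcuityXpress from per-cell integrated LBPA or filipin intensity, taken over the whole cell or within LBPA endosomes. Duplicate 384-well imaging plates held 5 µl of 10 µM compound solution, onto which 3,500 HeLa MZ or A431 cells in 20 µl were seeded per well. After 18 h the cells were fixed in 4% PFA, stained with 6C4 anti-LBPA antibody, filipin, propidium iodide and CellTracker green, imaged four times per well at 20× and segmented in MetaXpress.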

Test [2] deals with HeLa MZ. The description is as above. In outline: as §1
Test [3] has as its system A431. Put plainly: whole-cell filipin (free cholesterol) integrated intensity, Z-score; higher = more cholesterol staining. In a few lines: as §1
Test [4] concerns HeLa MZ. Described as above. In outline: as §1
The test system of test [5] is A431. Briefly: filipin (cholesterol) integrated intensity within LBPA endosomes, Z-score; higher = more cholesterol in LBPA endosomes. In a few lines:
as §1

The subject of test [6] is HeLa MZ. Described as above. In a few lines:
as §1

Consider `CN(C(=O)C(Cl)Cl)c1ccc(OC(=O)c2ccco2)cc1` [Diloxanide furoate], for which the “LBPA endosome anti-LBPA integrated intensity (z-score)” value was -0.565 in the test on A431 [1] and -0.529 with HeLa MZ [2]. In addition, the “whole-cell filipin (z-score)” value was -0.629 with A431 [3] and -0.7 in the test on HeLa MZ [4]. Moreover, the results for the “filipin (z-score)” value in the test with A431 [5] and in the test on HeLa MZ [6] were -0.498 and -0.517, respectively.

On to `CCOC(=O)O[C@]1(C(=O)COC(=O)CC)CC[C@H]2[C@@H]3CCC4=CC(=O)C=C[C@]4(C)[C@H]3[C@@H](O)C[C@@]21C` [Prednicarbate], for which the entries for the “LBPA endosome anti-LBPA integrated intensity (z-score)” value in the test with A431 [1] and with HeLa MZ [2] were -0.408 and -0.375, respectively. The “whole-cell filipin (z-score)” value in the test with A431 [3] amounted to 0.46; in the test on HeLa MZ [4], 0.0462. For the same molecule, the entries for the “filipin (z-score)” value in the test with A431 [5] and in the test on HeLa MZ [6] were -0.282 and -0.201, respectively.

For `C[C@@H]1NC(=O)NC1=O` [Methylhydantoin-5-(L)], the “LBPA endosome anti-LBPA integrated intensity (z-score)” value with A431 [1] was -0.307; in the test with HeLa MZ [2], 0.559. In addition, the figures for the “whole-cell filipin (z-score)” value in the test on A431 [3] and in the test with HeLa MZ [4] were -0.263 and -0.142, respectively. Besides, the “filipin (z-score)” value with A431 [5] was -0.411; with HeLa MZ [6] it was -0.338.

Consider `COc1cc2nc(N3CCN(C(=O)C4COc5ccccc5O4)CC3)nc(N)c2cc1OC` (configuration not stated) [Doxazosin mesylate], for which the “LBPA endosome anti-LBPA integrated intensity (z-score)” value with A431 [1] was 3.8; in the test on HeLa MZ [2], 3.08. In addition, the “whole-cell filipin (z-score)” value came to 2.89 with A431 [3] and 1.62 in the test on HeLa MZ [4]. Besides, the “filipin (z-score)” value in the test with A431 [5] is 2.83; in the test with HeLa MZ [6], 2.39.

With `CCCCNc1c(C(=O)OCC)c(C)nc2c1cnn2CC` [Tracazolate hydrochloride], the “LBPA endosome anti-LBPA integrated intensity (z-score)” value was 0.273 in the test on A431 [1] and 1.37 in the test with HeLa MZ [2]. Also, the entries for the “whole-cell filipin (z-score)” value in the test with A431 [3] and in the test with HeLa MZ [4] were 0.113 and 1.2, respectively. Besides, the entries for the “filipin (z-score)” value with A431 [5] and in the test on HeLa MZ [6] were 0.00245 and 0.287, respectively.

`CN1[C@@H]2CC[C@H]1C[C@@H](OC(=O)c1c[nH]c3ccccc13)C2` [Tropisetron HCl]: the “LBPA endosome anti-LBPA integrated intensity (z-score)” value in the test on A431 [1] was -0.35; in the test on HeLa MZ [2], 0.869. The “whole-cell filipin (z-score)” value with A431 [3] was -0.234; with HeLa MZ [4], -0.504. Moreover, the “filipin (z-score)” value in the test on A431 [5] was -0.29; with HeLa MZ [6], 0.0878.

`CCOC(=O)[C@H](CCc1ccccc1)N[C@H]1CCc2ccccc2N(CC(=O)O)C1=O` [Benazepril HCl]: the “LBPA endosome anti-LBPA integrated intensity (z-score)” value in the test with A431 [1] is -0.544; in the test with HeLa MZ [2], -0.517. Also, the “whole-cell filipin (z-score)” value with A431 [3] is -0.676; in the test on HeLa MZ [4], -0.703. Also, the “filipin (z-score)” value is -0.597 with A431 [5] and -0.712 in the test on HeLa MZ [6].

For `CN1CCCCC1CCN1c2ccccc2Sc2ccc([S+](C)[O-])cc21` (configuration not stated) [Mesoridazine besylate], the “LBPA endosome anti-LBPA integrated intensity (z-score)” value was determined as 0.975 with A431 [1] and 2.18 in the test on HeLa MZ [2]. Besides, the results for the “whole-cell filipin (z-score)” value in the test on A431 [3] and in the test on HeLa MZ [4] were 0.066 and 0.244, respectively. The “filipin (z-score)” value in the test with A431 [5] is 0.618; in the test with HeLa MZ [6], 1.37.

As for `CC(Oc1ccccc1)C(=O)N[C@@H]1C(=O)N2[C@@H]1SC(C)(C)[C@@H]2C(=O)O` (some centres not stated) [Phenethicillin potassium salt], the “LBPA endosome anti-LBPA integrated intensity (z-score)” value with A431 [1] was -0.589; in the test with HeLa MZ [2] it was -1.24. Moreover, the “whole-cell filipin (z-score)” value in the test with A431 [3] is -0.612; in the test on HeLa MZ [4], -0.336. Moreover, the figures for the “filipin (z-score)” value in the test on A431 [5] and with HeLa MZ [6] were -0.493 and -0.525, respectively.

Regarding `CCOc1ccc2c(c1)C(C)=CC(C)(C)N2` [Ethoxyquin], the “LBPA endosome anti-LBPA integrated intensity (z-score)” value was -0.421 with A431 [1] and 0.201 in the test with HeLa MZ [2]. Also, the “whole-cell filipin (z-score)” value in the test on A431 [3] is -0.319; with HeLa MZ [4], -0.546. Further, the “filipin (z-score)” value with A431 [5] is -0.467; in the test with HeLa MZ [6], -0.418.

Turning to `CN1CCC[C@@H]1CCO[C@](C)(c1ccccc1)c1ccc(Cl)cc1` [Clemastine fumarate], the “LBPA endosome anti-LBPA integrated intensity (z-score)” value with A431 [1] came out at 2.28; with HeLa MZ [2], 0.882. Besides, the “whole-cell filipin (z-score)” value is 0.619 in the test on A431 [3] and -0.348 in the test with HeLa MZ [4]. Besides, the “filipin (z-score)” value in the test on A431 [5] was 2.73; in the test with HeLa MZ [6], 1.84.

For `Cc1c(Nc2ncccc2C(=O)O)cccc1C(F)(F)F` [Flunixin meglumine], the figures for the “LBPA endosome anti-LBPA integrated intensity (z-score)” value in the test with A431 [1] and in the test with HeLa MZ [2] were -0.51 and -0.897, respectively. The “whole-cell filipin (z-score)” value in the test on A431 [3] is -0.493; with HeLa MZ [4] it was -0.611. In addition, the figures for the “filipin (z-score)” value in the test on A431 [5] and with HeLa MZ [6] were -0.459 and -0.549, respectively.
